In paper PMC10163288:
These entries were drawn from the full list. The true hit rate is not given. Values without a mark were called inactive.

B1: il10ra_site1_sap_19_mot_HHH_b2_03220_af2_000000223_0001_23_40_H_._HHH_b1_07213_0001_0000100001_0000001_0_0001 (protein)
chain: SSSSDEEQEELLRLLRKLVELLLRGDKEEAERLARELLELAEELNDEKVVHVVEDLEKTVSSSSS
B2: il10ra_site1_sap_24_mot_HHH_b2_00475_000000107_0001_44_57_H_._HHH_b1_04576_0001_0000500027_0000001_0_0001 (protein)
chain: DLLELAFELQRRQGTPPEDVIRALLYLAHAANDPERVELLEEVLKLLEDGDPERAEELLKEASKR
B3: il10ra_site1_sap_20_mot_HHH_b1_07100_000000193_0001_1_18_H_._HHH_b2_05849_0001_0000400035_0000001_0_0001_af2pred_0001 (protein)
chain: SSSSSERLELTIKFIEFLLEQGDPEAAKRLARAAAQIAKKDGDEELLRRIEELLEEAEELLSSSS
B4: il10ra_site1_normal_mot_1cde5897893f3d1588f92be3b001cdf2_0001_af2_000000130_0001_54_65_H_._HHH_b2_05871_0001_0000300015_0000001_1_af2pred_0001 (protein)
chain: SSSSSDEEVEERVEELLERLHHVDPKEAAQLLHEAARLAAELDNPELLELVFEAAEEVISSSSSS
B5: il10ra_site1_sap_30_mot_HHH_b1_02809_af2_000000277_0001_40_57_H_._HHH_b1_05733_0001_0000200016_0000002_0_0001 (protein)
chain: SSSSSEASRRIYELLRRIVELHHEGNPEEARELIEEAKELAEEAGDRVLLWVIEWLERLVNSSSS
B6: il10ra_site1_sap_21_mot_HHH_b1_04771_000000013_0001_40_56_H_._HHH_b1_05247_0001_0000500023_0000001_0_0001 (protein)
chain: SSSSDQEEELVRAAIRLIEQLIKNGNPEAARMILWAAEKLAKEINNPELLEELEELKELLNSSSS
B7: il10ra_site1_normal_mot_a6c796b944619e241e020fd597ddb6da_0001_af2_000000092_0001_15_31_H_._HHH_b2_01778_af2_0001_0000100002_0000002_0_af2pred_0001 (protein)
chain: SSSSSSSEEEQEVHALIFFARISDNEDAAKISLELAKKIAEEINNEELREEIEELEKELSSSSSS
B8: il10ra_site1_normal_mot_HHH_b2_01705_af2_000000069_0001_44_57_H_._HHH_b1_04218_af2_0001_0000400020_0000001_0 (protein)
chain: SSSSSSDSEELLEEAEELLKEIKDPEERTEVYRKFAEELVELGDREAIERLSELFIRASSSSSSS
B9: il10ra_site1_sap_19_mot_HHH_b1_00992_000000182_0001_23_40_H_._HHH_b1_02574_0001_0000200023_0000001_0_0001 (protein)
chain: SSSSDEEEELVRAALRLAEQAYENGDPEAAKRLLWAAEFLAREIGDEELEELVERVEEKISSSSS
B10: il10ra_site1_sap_24_mot_HHH_b1_02665_000000293_0001_1_18_H_._HHH_b2_00244_0001_0000100001_0000001_0_0001_af2pred_0001 (protein)
chain: SSSSDSRELIRLLRRALELLNDGNPEEAEKLLERAQEIAEEANSLNLRVVIEFVLEQVEQHSSSS
B11: il10ra_site1_normal_mot_HHH_b2_08265_af2_000000206_0001_22_38_H_._HHH_b2_05887_0001_0000200025_0000002_0 (protein)
chain: SSSSSDEEEVEELTREIERLLEEGDLEEAARLIQELLRVAYENKDQEAIQLAWELAQLAKSSSSS
B12: il10ra_site1_normal_mot_HHH_b2_08186_000000021_0001_43_56_H_._HHH_b1_08707_0001_0000400035_0000001_0 (protein)
chain: SSSSSDIEELLEEAERLAEEGNPEEALRLLQEALRLIFENQDEELLQELWEVLRLVARLSSSSSS
B13: il10ra_site1_sap_8_mot_HHH_b1_06348_000000162_0001_1_15_H_._HHH_b1_06922_0001_0000100010_0000001_0_0001_af2pred_0001 (protein)
chain: SSSSSEAEKALRWFLRAVEELLKRGNPEAAKLALRDARFAAKFLNDEEIEERLEELEKLLDSSSS
B14: il10ra_site1_sap_18_mot_HHH_b1_04818_af2_000000063_0001_42_55_H_._HHH_b1_04225_af2_0002_0000100001_0000002_0_0001 (protein)
chain: SSSSDETEEVAELMREAVELDHNGDKEEAERVAREALELAEQLNNDVLRIQAEYLEKLIGSSSSS
B15: il10ra_site1_sap_17_mot_HHH_b2_03328_af2_000000127_0001_1_19_H_._HHH_b1_04993_0001_0000100008_0000001_0_0001 (protein)
chain: SSSSSIRERIIRLLYRALRLAAEGNPEEAERLIEEAHELAEELGDPELERYIRILLHFVRSSSSS
B16: il10ra_site1_sap_16_mot_HHH_b2_04251_af2_000000037_0001_42_56_H_._HHH_b1_07004_0001_0000200017_0000001_0_0001 (protein)
chain: SSSSDVRERAARVAIEVLRIAFQQSDPEALRAVWELFRRIIEEGDPELLEELEQLLEELRSSSSS
B17: il10ra_site1_sap_30_mot_HHH_b2_02053_af2_000000006_0001_3_19_H_._HHH_b2_06177_0001_0000100006_0000002_0_0001_af2pred_dldesign_0_af2pred (protein)
chain: SPEIEAIRALLKENLSLACAALAKLLAESGNQEDIALARELARLLFEDPERAKELAEKLLAELAK
B18: il10ra_site1_normal_mot_8756ee2cf497b5429c717dfc0c0bcfd6_0001_000000186_0001_1_13_H_._HHH_b1_07372_0001_0000100003_0000001_1 (protein)
chain: SSSSSEEAREVYELIRRAAELHRNGNPEEAEEVLKEAEELAREANNDVLLFQIEYLLRHIGSSSS
B19: il10ra_site1_sap_16_mot_HHH_b1_00992_000000182_0001_23_40_H_._HHH_b1_02295_af2_0001_0000300017_0000001_0_0001 (protein)
chain: SEQVREIEELLKRNVEQAIAALAHLLAKSGDPELLRLAKELSRLMFQNPEEARKLVEEILEELKK

molecular target: il10ra, Q13651; experiment: yeast display titration
Sequence (Q13651 whole entry): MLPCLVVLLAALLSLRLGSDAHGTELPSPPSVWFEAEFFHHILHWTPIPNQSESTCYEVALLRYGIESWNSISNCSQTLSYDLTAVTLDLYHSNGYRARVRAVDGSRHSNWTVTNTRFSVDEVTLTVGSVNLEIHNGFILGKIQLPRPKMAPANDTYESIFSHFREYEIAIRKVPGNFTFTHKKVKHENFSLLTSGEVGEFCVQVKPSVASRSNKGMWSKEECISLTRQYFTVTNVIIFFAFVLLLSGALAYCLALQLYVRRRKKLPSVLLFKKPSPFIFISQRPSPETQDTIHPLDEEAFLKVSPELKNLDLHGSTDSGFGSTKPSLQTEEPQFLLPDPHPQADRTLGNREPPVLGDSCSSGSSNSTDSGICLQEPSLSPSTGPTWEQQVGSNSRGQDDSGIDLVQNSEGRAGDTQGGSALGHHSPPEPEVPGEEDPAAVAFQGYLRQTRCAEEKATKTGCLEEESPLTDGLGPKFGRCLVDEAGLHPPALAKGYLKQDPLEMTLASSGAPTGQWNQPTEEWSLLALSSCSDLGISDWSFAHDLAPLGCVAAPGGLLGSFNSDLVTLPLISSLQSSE

Binder | apparent Kd
B1 | no binding seen
B2 | no binding seen
B3 | no binding seen
B4 | no binding seen
B5 | no binding seen
B6 | no binding seen
B7 | no binding seen
B8 | no binding seen
B9 | no binding seen
B10 | no binding seen
B11 | no binding seen
B12 | no binding seen
B13 | no binding seen
B14 | no binding seen
B15 | no binding seen
B16 | no binding seen
B17 | no binding seen
B18 | no binding seen
B19 | no binding seen
